Data: PubChem BioAssay (Tox21)
Where “and” joins values, the source holds several entries; their conditions need not be identical. Equal values may be shown once. Results filed as inconclusive are left out. A call without a number means that no potency is given here. Calls of active or inactive are those of the source. Unless noted, calls follow the shape of the dose curve; as a rule, active = well fitted curve in the direction sought with a large enough effect in the repeat runs; inconclusive = weak or mixed curves; inactive = no such curve, though single readings can be large; an effect the other way counts as inactive or inconclusive.

How the values were obtained:
[1] = qHTS assay for small molecule agonists of the p53 signaling pathway (AID 651631; calls by dose curve; also: nearly all actives have a fitted effect of over 15% in size; also: potency is read from the fitted curve at half-maximal effect); settings: HCT-116 p53RE-bla reporter, beta-lactamase FRET ratio, 16 h; series mostly up to 73.3 µM
Summary of the method: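 HCT-116 p53RE-bla reporter line, 16 h compound treatment at 37 °C, then fluorescence after 2 h with B/G FRET substrate.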

[2] = qHTS assay for small molecules that induce genotoxicity in human embryonic kidney cells expressing luciferase-tagged ATAD5 (AID 651632); settings: HEK293T ATAD5-luciferase induction, 16 h; series mostly up to 83.3 µM; also: nearly all actives have a fitted effect of over 15% in size
Summary of the method: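 Reporter cells (HEK293T) express luciferase-tagged ATAD5, a protein that accumulates after DNA damage. Treat 16 hr at 37C/5% CO2, add Amplite, wait 30 min at RT, and read luminescence.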

[3] = qHTS assay for small molecule agonists of the p53 signaling pathway - cell viability (AID 651633; calls by dose curve; also: nearly all actives have a fitted effect of over 30% in size); settings: p53RE-bla HCT-116 viability, ATP luminescence, 16 h; series mostly up to 83.3 µM
Summary of the method: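 Viability counter-read: CellTiter-Glo luminescence (30 min, room temperature) in the same p53RE-bla plates. These plates had been exposed to compounds for 16 h at 37 C.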

[4] = qHTS assay for small molecules that induce genotoxicity in human embryonic kidney cells expressing luciferase-tagged ATAD5 - cell viability (AID 651634; calls by dose curve; also: nearly all actives have a fitted effect of over 25% in size); settings: HEK293T ATAD5-luc cells viability, CellTiter-Fluor, 15.5 h; series mostly up to 83.3 µM
Summary of the method: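 Seeding of 2,000 HEK293T ATAD5-luciferase cells per well preceded pin-tool compound transfer. Plates sat 15.5 hr at 37C under 5% CO2, then fluorescence was read after 30 min with CellTiter-Fluor.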

[5] = qHTS assay for small molecule disruptors of the mitochondrial membrane potential - cell viability (AID 720634; calls by dose curve; also: nearly all actives have a fitted effect of over 20% in size; also: potency is read from the fitted curve at half-maximal effect); settings: HepG2 viability, ATP luminescence (CellTiter-Glo), 1 h; series mostly up to 83.2 µM
Summary of the method: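 Measuring cytotoxicity alongside mitochondrial potential, the screen quantified ATP by luminescence in HepG2 cells after 1 hr compound incubation and a 30 min room-temperature CellTiter-Glo step.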

[6] = qHTS assay to test for compound auto fluorescence at 590 nm (red) in HepG2 cells (AID 720674); settings: HepG2 autofluorescence, red 540/590 nm, 1 h; series mostly up to 91.3 µM
Summary of the method: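 Red autofluorescence (Ex/Em 540/590 nm, Rose Bengal sodium equivalents) was measured in HepG2 cells, 2,000 per well in MEM plus 10% FBS, plated overnight at 37 C. Readings were taken 1 hr after adding 23 nL compound or DMSO, at 37 C and 5% CO2.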

[7] = qHTS assay to test for compound auto fluorescence at 535 nm (green) in HepG2 cells (AID 720675); settings: green autofluorescence 485/535 nm, 1 h; series mostly up to 91.3 µM
[8] = qHTS assay to test for compound auto fluorescence at 460 nm (blue) in HEK293 cells (AID 720678); settings: blue autofluorescence 405/460 nm; series mostly up to 91.3 µM
Summary of the method: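 Auto fluorescence in the blue band was quantified as triamterene equivalency. HEK293 cells were seeded at 2,000/well, dosed after a 4-5 hr attachment, and kept overnight at 37C before the 405/460 nm reading.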

[9] = qHTS assay to test for compound auto fluorescence at 590 nm (red) in HEK293 cells (AID 720679); settings: red autofluorescence 540/590 nm; series mostly up to 91.3 µM
Summary of the method: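 Autofluorescence equivalency to Rose Bengal sodium, 540/590nm, in HEK293 cells exposed overnight to 23 nL compound per well.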

[10] = qHTS assay for small molecule disruptors of the mitochondrial membrane potential (AID 720635); settings: HepG2 mitochondrial membrane potential, Mito-MPS dye ratio; series mostly up to 83.2 µM; also: potency is read from the fitted curve at half-maximal effect
Summary of the method: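 Mitochondrial membrane potential tracked with Mito-MPS dye, red aggregates (ex 540/em 590 nm) against green monomers (ex 490/em 535 nm). Compound treatment 1 hr at 37C, dye 30 min in HepG2.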

Compound: Cc1nnc2n1-c1sc(CCC(=O)N3CCOCC3)cc1C(c1ccccc1Cl)=NC2
- Potency [1]: inactive
- Potency [2]: inactive
- Potency [3]: inactive
- Potency [4]: inactive
- Potency [5]: inactive
- outcome [6]: inactive
- outcome [7]: inactive
- outcome [8]: inactive
- outcome [9]: inactive

Compound: C#C[C@]1(O)C=C[C@H]2[C@@H]3CCC4=CC(=O)CC[C@@H]4[C@H]3CC[C@@]21CC
- Potency [1]: inactive
- Potency [2]: inactive
- Potency [3]: inactive
- Potency [4]: inactive
- Potency [5]: inactive
- outcome [6]: inactive
- outcome [7]: inactive
- outcome [8]: inactive
- outcome [9]: inactive

Compound: COC(=O)COc1ccc(Cl)cc1Cl
- Potency [1]: inactive
- Potency [3]: inactive
- Potency [4]: inactive
- Potency [5]: inactive
- outcome [6]: inactive
- outcome [7]: inactive
- outcome [8]: inactive
- outcome [9]: inactive

Compound: c1cc[c]([Hg][c]2ccccc2)cc1
- Potency [1]: 15.4 µM (active)
- Potency [4]: inactive
- Potency [5]: inactive
- Potency [10]: 15.4 µM (active)
- outcome [6]: inactive
- outcome [7]: inactive
- outcome [8]: inactive
- outcome [9]: inactive

Compound: CCC1(c2ccccc2)C(=O)NC(=O)NC1=O
- Potency [1]: inactive
- Potency [2]: inactive
- Potency [3]: inactive
- Potency [4]: inactive
- Potency [5]: inactive
- outcome [6]: inactive
- outcome [8]: inactive
- outcome [9]: inactive

Compound: CC(C)(C)C(=O)C(Oc1ccc(Cl)cc1)n1cncn1 (centres undefined)
- Potency [1]: inactive
- Potency [2]: inactive
- Potency [3]: inactive
- Potency [4]: inactive
- outcome [6]: inactive
- outcome [7]: inactive
- outcome [8]: inactive
- outcome [9]: inactive

Compound: CC(COc1ccc(Oc2ccccc2)cc1)Oc1ccccn1 (centres undefined)
- Potency [1]: inactive
- Potency [2]: inactive
- Potency [3]: inactive
- Potency [4]: inactive
- outcome [6]: inactive
- outcome [8]: inactive
- outcome [9]: inactive

Compound: CNC(=O)Oc1ccc(N(C)C)c(C)c1
- Potency [1]: inactive
- Potency [2]: inactive
- Potency [3]: inactive
- Potency [4]: inactive
- Potency [5]: inactive
- outcome [6]: inactive
- outcome [8]: inactive
- outcome [9]: inactive

Compound: CCCCOC(=O)[C@@H](C)Oc1ccc(Oc2ccc(C#N)cc2F)cc1
- Potency [1]: inactive
- Potency [2]: inactive
- Potency [3]: inactive
- Potency [4]: inactive
- outcome [6]: inactive
- outcome [7]: inactive
- outcome [8]: inactive
- outcome [9]: inactive

Compound: CCN(CC)c1nc(C)cc(OP(=S)(OC)OC)n1
- Potency [1]: inactive
- Potency [2]: inactive
- Potency [3]: inactive
- Potency [4]: inactive
- outcome [6]: inactive
- outcome [7]: inactive
- outcome [8]: inactive
- outcome [9]: inactive

Compound: CCCCP(CCCC)CCCC
- Potency [1]: inactive
- Potency [2]: inactive
- Potency [3]: inactive
- Potency [4]: inactive
- Potency [5]: inactive
- outcome [6]: inactive
- outcome [8]: inactive
- outcome [9]: inactive

Compound: N#CCCC#N
- Potency [1]: inactive
- Potency [2]: inactive
- Potency [3]: inactive
- Potency [4]: inactive
- outcome [6]: inactive
- outcome [7]: inactive
- outcome [8]: inactive
- outcome [9]: inactive

Compound: CCCCOC(=O)c1ccccc1C(=O)O
- Potency [1]: inactive
- Potency [2]: inactive
- Potency [3]: inactive
- Potency [5]: inactive
- outcome [6]: inactive
- outcome [7]: inactive
- outcome [8]: inactive
- outcome [9]: inactive

Compound: C[C@H]1CCC[C@H](O)CCCCCc2cc(O)cc(O)c2C(=O)O1
- Potency [1]: inactive
- Potency [2]: inactive
- Potency [3]: inactive
- Potency [5]: 26.6 µM (active)
- Potency [10]: 9.44 µM (active) and 6.91 µM (active)
- outcome [6]: inactive
- outcome [7]: inactive
- outcome [8]: inactive
- outcome [9]: inactive

Compound: O=C(Oc1ccc(Br)cc1)N1CCN2CCC1CC2
- Potency [1]: inactive
- Potency [2]: inactive
- Potency [3]: inactive
- Potency [4]: inactive
- Potency [5]: inactive
- outcome [6]: inactive
- outcome [7]: inactive
- outcome [8]: inactive
- outcome [9]: inactive

Compound: COc1ccc(C(=O)N2CCCC2=O)cc1
- Potency [1]: inactive
- Potency [2]: inactive
- Potency [3]: inactive
- Potency [4]: inactive
- outcome [6]: inactive
- outcome [7]: inactive
- outcome [8]: inactive
- outcome [9]: inactive

Compound: CC(C)(C)NCC(O)c1cc(Cl)c(N)c(Cl)c1 (centres undefined)
- Potency [1]: 1.33 µM (active)
- Potency [3]: inactive
- Potency [4]: inactive
- Potency [5]: inactive
- outcome [6]: inactive
- outcome [7]: inactive
- outcome [8]: inactive
- outcome [9]: inactive
